In PubChem BioAssay (NCI):
The panel holds about 83,000 compounds, 20% with a hit somewhere; the sample as a whole holds those more often.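 Step 1: grow cells in 96-well plates. Step 2: add test compound at a single concentration. Step 3: incubate 48 h. Step 4: record percent growth.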 A number with no mark means an inactive call. The source made the active and inactive calls.

Each compound was assayed on M14 melanoma (assay: NCI-60 one-dose screen, 48 h (100 = growth as untreated, 0 = no growth, -100 = all killed)). Settings: 10 µM unless noted.
Experimental: Growth inhibition of the M14 human tumor cell line is measured as a screen for anti-cancer activity. Cells are grown in 96 well plates and exposed to the test compound for 48 hours. Compounds are tested at a single concentration, which is 10^-5 M for most compounds. The reported endpoint is percent growth (GI% or GIPRCNT), where numbers from 0 - 100% represent growth inhibition, and numbers from -100% - 0 represent cell death. For example, a value of 40 represents 60% growth inhibition. A value of 0 means no net growth occurred over the course of the experiment. A value of -40 indicates 40% of cells at the beginning of the experiment died by the end of the experiment. A value of -100 means all cells are dead at the end of the experiment.
NCI-60 Human Tumor Cell Lines Screen was performed using the standard one-dose NCI protocol, which is described in more detail at https://dtp.cancer.gov/discovery_development/nci-60/default.htm.
Compounds with GIPRCNT values below 10 were considered active. Activity score was based on GIPRCNT using the following formula: […]
Score is 0 for GIPRCNT values of 100 or above, 50 for GIPRCNT values of 0, and 100 for GIPRCNT values of -100.

Structure (SMILES) | growth
CC(C)(C)OC(=O)N1CCN(CCn2cc(C(F)(F)F)c3c(Cl)ncnc32)CC1 | 14%
COc1cc(C(=O)NNC(=O)c2ccccc2C(=O)O)cc(OC)c1OC | 51.4%
Cc1cccc(CC(=O)c2ccccc2)n1 | 85.5%
CCCCNC(=O)Oc1ccc(/C(=C(/CC)Cc2ccccc2)c2ccc(OCCCN(C)C)cc2)cc1 | 81.8%
CC(C)(C)C(=O)Nc1nc2c(s1)CCc1ccn(S(=O)(=O)c3ccccc3)c1-2 | 96.1%
CCOC(=O)c1noc2c1CCc1cn(Cc3cc(OC)cc(OC)c3)cc1-2 | 101%
Cc1cc(C)c(O)c(C(=O)CC(Br)C(=O)O)c1 (stereo not given) | 95.1%
COc1cc2ncnc(Oc3ccc(NC(=O)Nc4ccc(CN5CCOCC5)c(C(F)(F)F)c4)c4ccccc34)c2cc1OC | 20.4%
CC(=O)CC/C=C(\C)[C@H](O)[C@H](C)C(=O)O[C@H]1C[C@H](C)C=C2C=C[C@@]3(C)O[C@@H](O)CC(=O)[C@]3(C)[C@H]21 | -84.2% (active)
CCc1cccc(-c2ccccc2)c1 | 92.6%
O=c1cc(Cl)[nH]c(=O)[nH]1 | 97.6%
CCCC(C)(C)COC(=O)c1cccc(N)c1 | 99.4%
CC(C)C1(C(C)C)NC(=O)NC1=O | 110%
CCCC(=O)Oc1ccc(/C(=C(\C)c2ccc(Cl)cc2)c2ccc(OCCN(CC)CC)cc2)cc1 | -71.8% (active)
c1ccc2c(c1)Oc1cccnc1-n1nccc1-2 | 101%
COc1cc2c(/C=C3/C(=O)Nc4ccc(O)cc43)c(Cl)n(Cc3cc(OC)c(OC)c(OC)c3)c2cc1C | 11.5%
O=C(NCCNc1nccc(-c2c(-c3cccc(O)c3)nc3sccn23)n1)c1ccc(N2CCOCC2)c(C(F)(F)F)c1 | 19.1%
CCC(CC(C)C)Nc1ccc(NC(CC)CC(C)C)cc1 (stereo not given) | 99.4%
O=[N+]([O-])c1cccc(C2c3ccccc3Oc3ccccc32)c1 | 110%
Cc1cc(Nc2ccc(Cl)c(Cl)c2)nc(N)n1 | 91.6%

Structure (SMILES) | growth
COc1ccc(C2=NN(C(=O)COc3ccc(Cl)cc3)C(O)(c3cc(F)c(Cl)cc3Cl)C2)cc1OC (stereo not given) | -13.4% (active)
O=C(Nc1ccc(-n2ccc3c(NC(=O)c4ccccc4)nccc32)cc1)Nc1cccc(C(F)(F)F)c1 | 43.7%
Cc1cc(NC(=O)c2cccc(C(F)(F)F)c2)ccc1-n1ccc2c(NC(=O)c3ccccc3)nccc21 | 96.8%
S=c1ssnc1-c1ccccn1 | 24.5%
COc1ccc2c(c1)nnc1c3cccnc3[nH]c21 | 4.79% (active)
O=C(O)c1ccc(-c2nn(-c3ccc(C(=O)O)cc3)cc2/C=N/Nc2c(F)c(F)cc(F)c2F)cc1 | 96.6%
COc1ccc(N)c(S)c1 | 101%
C[C@H]1C=C(C[C@@H](O)CC#CC#CCCCCC[C@@H](O)[C@H]2CCC(=O)O2)C(=O)O1 | 137%
FC(F)(F)c1cccc([Si](F)(c2cccc(C(F)(F)F)c2)c2cccc(C(F)(F)F)c2)c1 | 86.1%
COc1cc2c(cc1OCCCCC(=O)Nc1ccc(-c3nc4ccccc4s3)cc1)N=C[C@@H]1CCCN1C2=O | -59.3% (active)
CC1CCC(C(C)C)C(NN)C1 (stereo not given) | 102%
Oc1ccccc1/C=N/c1ccccn1 | 100%
Nc1ncnc2c1ccn2-c1cccc(NC(=O)c2cccc(C(F)(F)F)c2)c1 | 83.9%
COc1cc(C(=O)NNC(=O)c2ccccc2O)cc(OC)c1OC | 109%
O=C1CCC(=O)N1C1CCCCC1 | 94.5%
Cc1cn(-c2cc(C(=O)Nc3cccc(-n4ccc5c(NC(=O)c6ccccc6)nccc54)c3)cc(C(F)(F)F)c2)cn1 | 11.9%
CCOc1ccc(NC2=C(Cl)C(=O)c3ccccc3C2=O)cc1 | 68%
CC1(C)N=C(N)N=C(N)N1c1cccc(CCCCc2ccccc2)c1 | 6.98% (active)
CCN(CC)CCC(C(=O)O)(c1ccccc1)c1ccccc1 | 97%
NC(=O)C1=C[C@H]2[C@H]3C=C[C@@]2(O)C(=O)O[C@@H]3O1 | 32%
